MITF inh: human MITF inhibition, primary screen. AlphaScreen MITF homodimerization, bead proximity signal. inhibition, % at 2.6 µM. actives 0.91% (n = 650,000). AID 1259374; in the data active = inhibition above about 50%;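 note: 0% = vehicle wells with protein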
TEAD-YAP inh: TEAD-YAP interaction inhibition. HEK-TIYL cells, TEAD-Gal4/YAP UAS-luciferase luminescence. actives 1.4% (n = 640,000). inhibition, % at 9.12 µM; in the data active = inhibition above about 32%;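 note: 0% = median of test compound wells and 100% = reference inhibitor wells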
GPR151 ag: activators of human GPR151. actives 1% (n = 650,000). AID 1508602. Q8TDV0. PathHunter beta-arrestin GPR151 cells, luminescence. activation, % at 11.2 µM; in the data active = activation above about 4.9%;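 note: 0% = median of compound wells and 100% = cells with positive control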
FBW7 act: activators of human E3 ligase FBW7 | actives 0.13% (n = 650,000) | AID 1259310 | normalized activity (activation), % at 26.1 µM | AlphaScreen FBW7–phospho-cyclin E peptide binding, activator screen; in the data active = normalized activity above about 1.9%;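 note: purified mutant Fbw7 with reduced substrate affinity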
MITF inh conf: confirmation of human MITF inhibitors; shares compounds with MITF inh; AlphaScreen MITF homodimerization, biotin/His-MITF beads; inhibition, % at 2.6 µM; actives 16% (n = 4,700); AID 1259372;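 active = inhibition above a cutoff derived from the DMSO control wells, cut at about 28% in these data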;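 note: 0% = MITF dimer wells with DMSO only; inhibitors lower the bead chemiluminescence by keeping MITF from dimerizing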
AS interf DR: AlphaScreen optical interference, dose response counter-screen. shares compounds with MITF inh. AlphaScreen optical interference counterscreen, cell-free. IC50, µM. actives 6% (n = 480). AID 1259373; call rule not given here
AS interf ctr: AlphaScreen optical interference, counter-screen; shares compounds with MITF inh; LysRS AlphaScreen counterscreen, signal interference, triplicate; inhibition, % at 2.6 µM; actives 7.6% (n = 4,700);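 active = inhibition above a cutoff derived from the DMSO control wells, cut at about 30% in these data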
The depositor's hits bear a star. In the library only some 3.5% were active in any assay of this set; here they are far more common.

`O=C(Cn1c(-c2ccccc2)noc1=O)Nc1ccc(N2CCCCCC2)cc1` gave MITF inh 54.1*, TEAD-YAP inh 12.9, GPR151 ag 1.4, FBW7 act -0.6, MITF inh conf 15.3 and AS interf ctr 16.6.
For COc1ccc([C@@H]2CCN(C(=O)c3cc(F)cc(F)c3)C[C@H]2O)cc1 the results were MITF inh -8.4, TEAD-YAP inh -8.6, GPR151 ag -0.5 and FBW7 act 0.1.
CCc1ccc(C(=O)Nc2ccc(I)cn2)cc1 was read as MITF inh -8.2, TEAD-YAP inh -54.8, GPR151 ag 0.5 and FBW7 act 0.0.
C[C@H]1C(=O)N2CCN(Cc3cnn(-c4ccccc4)c3)C[C@@H]2C(=O)N1C was read as MITF inh 18.1, TEAD-YAP inh 12.8, GPR151 ag 0.0 and FBW7 act 0.0.
`O=C1CC(N2CCN(S(=O)(=O)c3ccccc3F)CC2)C(=O)N1c1ccccc1F` (centres undefined) gave MITF inh 79.5*, TEAD-YAP inh 1.2, GPR151 ag -0.9, FBW7 act -0.3, MITF inh conf -14.2 and AS interf ctr 4.0.
For O=C(Nc1nnc(COc2ccccc2F)s1)C12CC3CC(CC(C3)C1)C2 the results were MITF inh -0.1, TEAD-YAP inh -1.1, GPR151 ag 0.8 and FBW7 act -0.1.
Screening COC(=O)CN(c1cc(C)ccc1OC)S(C)(=O)=O returned MITF inh 8.2, TEAD-YAP inh 3.2, GPR151 ag -1.0 and FBW7 act 0.5.
c1ccc(CN2CCC(NCc3cccnc3)CC2)cc1 was read as MITF inh 70.3*, TEAD-YAP inh -11.3, GPR151 ag -0.6, FBW7 act 0.0, MITF inh conf 5.6 and AS interf ctr 11.4.
Screening O=[N+]([O-])c1ccc(CN2CCN(Cc3ccc4c(c3)OCO4)CC2)s1 returned MITF inh 56.4*, TEAD-YAP inh 4.2, GPR151 ag 0.8, FBW7 act 0.0, MITF inh conf 6.8 and AS interf ctr 4.3.
CC(C(=O)Nc1ccc(C#N)cc1)N1CCN(S(=O)(=O)c2ccccc2F)CC1 (centres undefined) was read as MITF inh 84.7*, TEAD-YAP inh -0.9, GPR151 ag 0.2, FBW7 act 0.0, MITF inh conf 10.8 and AS interf ctr 5.2.
For O=C(CNCc1ccccc1Cl)Nc1ccc(C(=O)N2CCCCC2)cc1 the results were MITF inh 71.7*, TEAD-YAP inh -0.3, GPR151 ag -0.4, FBW7 act 0.1, MITF inh conf 15.6 and AS interf ctr 17.6.
O=C(COC(=O)/C=C/c1ccco1)NCc1ccco1 was read as MITF inh 63.5*, TEAD-YAP inh -3.1, GPR151 ag -1.7, FBW7 act -0.1, MITF inh conf 63.5*, AS interf DR >6.6 and AS interf ctr -1.3.
For O=S1(=O)CC(OS(=O)(=O)c2ccccc2)C(OS(=O)(=O)c2ccccc2)C1 (centres undefined) the results were MITF inh 70.7*, TEAD-YAP inh 2.0, GPR151 ag 0.5, FBW7 act 0.1, MITF inh conf -4.9 and AS interf ctr -5.6.
Screening CC(C)NC(=O)/C(C#N)=C/c1ccc(-c2ccc([N+](=O)[O-])cc2Br)o1 returned MITF inh 72.6*, TEAD-YAP inh -18.4, GPR151 ag 0.5, FBW7 act -0.1, MITF inh conf 76.6*, AS interf DR >7.06 and AS interf ctr -20.2.
For COc1ccc2c(=O)c(-c3ccc4c(c3)OCCO4)coc2c1 the results were MITF inh 8.3, TEAD-YAP inh -66.7, GPR151 ag -0.7 and FBW7 act 0.1.
Screening CC1CCN(Cc2ccccc2CO)CC1 returned MITF inh -0.8, TEAD-YAP inh -7.6, GPR151 ag -0.1 and FBW7 act 0.0.
COc1cc(CN2CCN(Cc3ccco3)CC2)cc(OC)c1 was read as MITF inh 83.1*, TEAD-YAP inh 2.6, GPR151 ag 0.9, FBW7 act 0.1, MITF inh conf 4.1 and AS interf ctr 20.3.
